D2 antag: antagonists of human D2 dopamine receptor; actives 2% (n = 340,000); inhibition, % at 10 µM; P14416; HEK293 TREx D2 cells, calcium flux, dopamine EC80; in the data active means inhibition above about 30%; inactive means below that, where a call was filed
Target sequence (P14416 whole entry, looked up): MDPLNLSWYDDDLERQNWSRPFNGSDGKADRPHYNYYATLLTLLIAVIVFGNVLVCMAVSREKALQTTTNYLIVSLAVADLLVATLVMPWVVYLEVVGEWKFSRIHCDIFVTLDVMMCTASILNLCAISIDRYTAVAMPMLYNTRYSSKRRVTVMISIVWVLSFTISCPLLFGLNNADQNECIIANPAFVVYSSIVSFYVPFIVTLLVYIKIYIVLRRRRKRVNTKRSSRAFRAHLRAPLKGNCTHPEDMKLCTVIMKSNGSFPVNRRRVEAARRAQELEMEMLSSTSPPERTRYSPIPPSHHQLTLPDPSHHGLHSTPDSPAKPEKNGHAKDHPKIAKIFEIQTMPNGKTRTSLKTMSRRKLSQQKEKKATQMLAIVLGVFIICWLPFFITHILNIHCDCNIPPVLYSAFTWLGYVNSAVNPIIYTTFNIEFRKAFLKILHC
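Measurement of antagonist activity uses fluorescent calcium dye in inducible HEK293 T-REx D2 cells: 10 s baseline, compound addition with 180 s read, EC80 dopamine addition with a further 180 s read.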
LDHA inh: LDHA (human) enzyme inhibition. activity change, % (values are at about 110 or 230 µM). actives 0.15% (n = 480,000). AID 1347041. P00338. purified LDHA, NADH/diaphorase-resazurin fluorescence; stronger effect = lower value; in the data active means activity change below about -30%; inconclusive means mostly about -25% to -30%
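LDH5 2 nM; NADH 0.06 mM, pyruvate 0.2 mM; 200 mM Tris pH 7.4, EDTA, Tween-20; 5 min RT. Detection: diaphorase 0.133 mg/mL + resazurin 37 µM, fluorescence ex540/em590 at 0 and 20 min; normalized to enzyme-free and DMSO wells.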
D2 ag-1: activates the human D2 dopamine receptor; P14416; HEK293 T-REx D2 cells, calcium flux agonist mode; activation, % at 2 µM; actives 0.53% (n = 340,000); AID 485358;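 active means activation over 3 SD above normal in the single-dose calcium agonist read, cut at about 30% in these data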
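Agonism scored from kinetic calcium signal (1 read/sec, 180 s) following compound pin transfer, after a 10 s baseline. Cells: HEK293 Trex line expressing inducible D2 receptor coupled to calcium, dye-loaded after overnight culture at 30 C.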
D2 PAM-1: D2 dopamine receptor (human) potentiation; P14416; HEK293 T-REx D2, calcium flux, EC20 dopamine potentiation; potentiation, % at 10 µM; actives 0.34% (n = 340,000); AID 485347;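 active means potentiation over 3 SD above the plate norm, cut at about 30% in these data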
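Potentiation of an EC20 dopamine calcium response is measured in a force-coupled, tetracycline-inducible Hek293 Trex D2 line. Compound-only kinetic reads over 180 s flag agonists before dopamine addition.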
D2 PAM-2: positive allosteric modulators of human D2 dopamine receptor; P14416; DiscoveRx D2 beta-arrestin cells, luminescence, 90 min; 100% = 57 uM dopamine signal; potentiation, % (test concentration not listed); actives 0.23% (n = 360,000); in the data active means potentiation above about 50%; inconclusive means mostly about 30% to 49%
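D2 cells co-treated with compound plus 50 nM dopamine (EC20) for 90 min at 37 deg C to detect potentiation. Beta-arrestin recruitment was read as enzyme-fragment luminescence after 1 h at ambient temperature. Full response was set by 57 uM dopamine.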
D2 ag-2: human D2 receptor agonism in beta-arrestin assay; P14416; DiscoveRx PathHunter D2 beta-arrestin, luminescence, 90 min; 100% = 57 uM dopamine signal; activation, % (no concentration beside the values); actives 0.084% (n = 360,000); AID 624465; in the data active means activation above about 40%; inconclusive means between about 15% and that limit
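Agonist mode: compounds alone added to overnight-plated D2 PathHunter cells for 90 min at 37 C, with 57 uM final dopamine (EC100) defining full response. Beta-arrestin recruitment detected by chemiluminescent reagent, read after 1 h at ambient temperature.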
D3 ag: confirmation of human D3 dopamine receptor agonists, beta-arrestin. shares compounds with D2 ag-1. DiscoveRx D3 beta-arrestin cells, luminescence, 90 min. Potency, µM (doses to about 76.9 µM), hits mostly activators. actives 4% (n = 2,300). AID 720506; further: nearly all actives have a fitted effect of over 70% in size
D2 ag-3: D2 receptor agonism, beta-arrestin counterscreen; AID 720507; shares compounds with D2 ag-1; Potency, µM (top dose mostly 76.9 µM), actives largely listed as activators; DiscoveRx PathHunter D2 beta-arrestin, luminescence, 90 min; response scale: percent relative to full dopamine signal; actives 5.9% (n = 2,300); further: nearly all actives have a fitted effect of over 70% in size
Each line names hits and unclear results; the compound was inactive in the other large screens (follow-up assays come after a bar, where shown). Hits are enriched below; roughly 2.1% of the tested compounds scored in any of these assays. Unless noted, the call rests on the fitted dose curve; in most records, active means well fitted activation curve with a large enough effect; inconclusive means small, poorly fitted or top-dose-only effect; inactive means flat fitted curve, though single readings scatter.

COc1cccc(N2C(=O)c3cc4oc(C)cc4n3CC2(C)C(=O)NC2CCCCCC2)c1 (stereo not drawn)	none (no result: D2 antag, D2 ag-1, D2 PAM-1, D2 PAM-2, D2 ag-2)
CCC(C)(C)C1CCC2(CC1)NC(=O)N(CC(=O)N(C)Cc1ccc3c(c1)OCCO3)C2=O (stereo not drawn)	none | D3 ag inactive | D2 ag-3 inactive
CN(C)C(=S)SCc1cc(C(C)(C)C)c(O)c(C(C)(C)C)c1	none (no result: D2 antag, D2 ag-1, D2 PAM-1, D2 PAM-2, D2 ag-2)
O=C(O)c1n[nH]c2c1CCCCC2	none
Cn1c(Cc2ccccc2)nnc1SCC(=O)NC1CC1	none
CC1CN(CCOCCSc2ccc(Cl)cc2)CC(C)O1 (stereo not drawn)	D2 antag 50
O=c1[nH]cnc2sc3c(c12)CCN(Cc1ccccc1)C3	D2 ag-1 62, D2 ag-2 inconclusive | D3 ag inactive | D2 ag-3 inactive
COCc1cc(C)nc(OCC(=O)N/N=C/c2ccc(O)cc2)c1C#N	D2 ag-1 50 | D3 ag inactive | D2 ag-3 inactive
O=C(COc1ccccc1)NCC(c1ccco1)N1CCN(c2ccccc2)CC1 (stereo not drawn)	none | D3 ag inactive | D2 ag-3 inactive
CCOC(=O)c1ccc(N2C(=O)CC(NC3CCN(C(=O)c4ccc(F)cc4)CC3)C2=O)cc1 (stereo not drawn)	none
CCN(CC)CCN1C(=O)C(O)=C(C(=O)c2sc(C)nc2C)C1c1ccc(C(=O)OC)cc1 (stereo not drawn)	none (no result: D2 antag, D2 ag-1, D2 PAM-1, D2 PAM-2, D2 ag-2)
CC(=O)c1ccc(C(=O)N(CCCN(C)C)c2nc3ccc(Br)cc3s2)cc1	none (no result: D2 antag, D2 ag-1, D2 PAM-1, D2 PAM-2, D2 ag-2)
CCN(CC)C(=O)c1[nH]cnc1C(=O)N[C@@H](C)C(=O)OC(C)(C)C	none | D3 ag inactive | D2 ag-3 inactive
Cc1nn(C)c(C)c1CNCc1cccnc1N1CCOCC1	LDHA inh -38 (no result: D2 antag, D2 ag-1, D2 PAM-1, D2 PAM-2, D2 ag-2)
C/C(=N\NC(=O)c1ccc(C(=O)N/N=C(\C)c2ccco2)o1)c1ccco1	none
CC(C)CCn1nnnc1CN1CCN(c2ccccc2)CC1	D2 antag 50, D2 ag-1 52 | D3 ag inactive | D2 ag-3 inactive
CCOc1ccc(CN(CC)Cc2cc(=O)oc3ccc(OC)cc23)cc1	none (no result: D2 antag, D2 ag-1, D2 PAM-1, D2 PAM-2, D2 ag-2)
Cc1cc(C)n2nc(CCc3nc4nc(C)cc(C)n4n3)nc2n1	none (no result: LDHA inh, D2 PAM-2, D2 ag-2)
CCOc1ccc(N2C(=O)CC(NC3CCN(C(=O)c4ccc(F)cc4)CC3)C2=O)cc1 (stereo not drawn)	D2 antag 38 | D3 ag inactive | D2 ag-3 inactive
COc1ccc(NC(=O)N2CCCCC2c2cccnc2)cc1 (stereo not drawn)	none
Cc1ccc(-n2nc(C)c3c(C(=O)NC4CCN(Cc5ccccc5)CC4)cc(C)nc32)cc1	none (no result: D2 antag, D2 ag-1, D2 PAM-1, D2 PAM-2, D2 ag-2)
O=C(NCc1ccc2c(c1)OCO2)C1CCCN1C(=O)Nc1ccccc1 (stereo not drawn)	D2 antag 66 | D3 ag inactive | D2 ag-3 inactive
CC1(C)CC(N(Cc2ccco2)C(=O)Cc2ccccc2)CCO1 (stereo not drawn)	none
O=C(NCc1cccs1)C(=O)NCC(c1ccco1)N1CCN(c2ccccc2)CC1 (stereo not drawn)	none
COc1ccc(C)cc1NC(=O)CCN1CCN(c2ccccc2F)CC1	D2 antag 80, D2 ag-1 74 | D3 ag inactive | D2 ag-3 inconclusive
Cc1ccc(NS(=O)(=O)c2ccc(N/N=C/c3cc(C)[nH]c3C)c([N+](=O)[O-])c2)c(C)c1	none (no result: D2 antag, D2 ag-1, D2 PAM-1, D2 PAM-2, D2 ag-2)
Fc1cccc(Cl)c1CNCCOc1ccccn1	none (no result: D2 antag, D2 ag-1, D2 PAM-1, D2 PAM-2, D2 ag-2)
CC(=O)c1ccc(N2CCN(C(=O)C3CCCN(S(=O)(=O)c4cnc[nH]4)C3)CC2)cc1 (stereo not drawn)	D2 antag 32 | D3 ag inactive | D2 ag-3 inactive
O=C(O)CNC(=O)c1ccc(NC(=O)/C(=C/c2cccc([N+](=O)[O-])c2)NC(=O)c2ccco2)cc1	D2 ag-1 47.0 | D3 ag inactive | D2 ag-3 inactive

Screening results: PubChem, National Center for Advancing Translational Sciences (NCATS)
